Among the data in PubChem BioAssay (NCI) are growth values, retold here.

About 83,000 compounds went through this panel and 20% of them were active in at least one assay; those are over-represented in the sample as a whole.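 Plates (96-well) were seeded with cells, treated with compound at one concentration, and incubated for 48 hours before percent growth was determined.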 Unmarked numbers belong to inactive results. The source made the active and inactive calls. The calls were made as follows: active = growth percent below 10; inactive = the rest.

Some test systems named below: DU-145 prostate; K-562 leukemia; MALME-3M melanoma; MDA-MB-231 breast; RXF 393 renal; SF-268 CNS; SF-295 CNS; SF-539 CNS; UACC-257 melanoma; M14 melanoma.
Test in all cases: NCI-60 one-dose screen, 48 h (100 = growth as untreated, 0 = no growth, -100 = all killed)
Common to all, as to conditions: 10 µM

For the molecule `C=CCn1c(SCC(=O)Nc2ccc(C(=O)/C=C/c3cc(OC)c(OC)c(OC)c3)cc2)nnc1-c1cc(-c2ccc(Cl)cc2)nc2ccccc12`, the growth in the experiment with DU-145 prostate is 95.3%; in the experiment with K-562 leukemia, 75.9%; with MALME-3M melanoma it was 97.8%; in the experiment on MDA-MB-231 breast, 75%; in the experiment on RXF 393 renal, 59.4%; with SF-268 CNS it was 90.9%. For the same molecule, the growth is 98% in the experiment with SF-295 CNS, 84.3% with SF-539 CNS, 102% with UACC-257 melanoma and 95.5% in the experiment on M14 melanoma.

Consider `COc1ccc(/C=C2\CCCC3C2=Nc2ccccc2NC3c2ccc(OC)cc2)cc1` (stereo not given), for which the growth was 101% in the experiment with DU-145 prostate; 50.9% with K-562 leukemia; 94.3% in the experiment with MALME-3M melanoma; 82.4% in the experiment with MDA-MB-231 breast; 99.9% in the experiment on RXF 393 renal; 102% with SF-268 CNS. In addition, the growth in the experiment with SF-295 CNS is 89.8%; with SF-539 CNS it was 135%; in the experiment with UACC-257 melanoma it was 81.9%; in the experiment with M14 melanoma, 71.1%.

As to `O=[N+]([O-])c1ccc2ncccc2c1Cl`, the growth was -26% (active) in the experiment on DU-145 prostate; 12.1% with K-562 leukemia; 69% in the experiment with MALME-3M melanoma; 21.2% in the experiment with MDA-MB-231 breast; 91.2% in the experiment with RXF 393 renal; 38.9% in the experiment on SF-268 CNS. The growth was -0.464% (active) in the experiment on SF-295 CNS, 12.9% in the experiment on SF-539 CNS, 62.2% in the experiment on UACC-257 melanoma and 49.5% in the experiment with M14 melanoma.

In the case of `CCOC(=O)CC(S(=O)(=O)c1ccccc1)S(=O)(=O)c1ccccc1`, the growth in the experiment with DU-145 prostate is 111%; with K-562 leukemia, 78.7%; in the experiment with MALME-3M melanoma, 39.8%; in the experiment on MDA-MB-231 breast, 109%; in the experiment with RXF 393 renal, 57.5%; with SF-268 CNS, 101%. The growth was 108% in the experiment with SF-295 CNS, 104% in the experiment on SF-539 CNS, 89.6% in the experiment with UACC-257 melanoma and 115% with M14 melanoma.

With `c1ccc2c(c1)Cc1ccccc1N2CCN1CCCCC1`, the growth in the experiment with DU-145 prostate was 104%; with K-562 leukemia, 91.5%; in the experiment with MALME-3M melanoma, 111%; with MDA-MB-231 breast it was 81.5%; with RXF 393 renal, 110%; with SF-268 CNS, 99%. Also, the growth in the experiment on SF-295 CNS is 92.5%; in the experiment with SF-539 CNS it was 94.9%; in the experiment on UACC-257 melanoma, 102%; with M14 melanoma, 86.1%.

With `O=C(O)c1cc([N+](=O)[O-])ccc1Oc1ccccc1`, the growth is 104% with DU-145 prostate; 116% in the experiment with K-562 leukemia; 81.3% with MALME-3M melanoma; 97.3% in the experiment with MDA-MB-231 breast; 107% in the experiment with RXF 393 renal; 97.3% in the experiment with SF-268 CNS. Also, the growth was 101% in the experiment with SF-295 CNS, 94.6% in the experiment with SF-539 CNS, 96.8% with UACC-257 melanoma and 106% in the experiment on M14 melanoma.

Turning to `Oc1ccc(-c2[nH]c3ccccc3c2-c2nc3ccccc3o2)cc1`, the growth in the experiment on DU-145 prostate was 78.6%; in the experiment with K-562 leukemia, 19.2%; in the experiment with MALME-3M melanoma, 65%; with MDA-MB-231 breast, 48.7%; in the experiment with RXF 393 renal, 91.6%; with SF-268 CNS it was 69.8%. In addition, the growth in the experiment with SF-295 CNS is 72.1%; in the experiment on SF-539 CNS, 82.7%; with UACC-257 melanoma it was 112%; with M14 melanoma, 25.1%.

Regarding `Cc1ccc(S(=O)(=O)N(C)CCCCCC(=O)O)cc1`, the growth is 102% in the experiment with DU-145 prostate; 104% in the experiment on K-562 leukemia; 98.5% in the experiment with MALME-3M melanoma; 110% in the experiment on MDA-MB-231 breast; 103% in the experiment with RXF 393 renal; 99% in the experiment on SF-268 CNS. The growth in the experiment with SF-295 CNS is 92.7%; in the experiment with SF-539 CNS, 97.9%; in the experiment with UACC-257 melanoma it was 98.2%; with M14 melanoma, 95.1%.

As to `C=C(C)[C@@H]1CC[C@]2(COCCC#N)CC[C@]3(C)[C@H](CC[C@@H]4[C@@]5(C)Cc6c([nH]c7ccccc67)C(C)(C)[C@@H]5CC[C@]43C)[C@@H]12`, the growth was 100% with DU-145 prostate; 100% in the experiment with K-562 leukemia; 119% in the experiment with MALME-3M melanoma; 109% in the experiment on MDA-MB-231 breast; 112% in the experiment on RXF 393 renal; 101% with SF-268 CNS. For the same molecule, the growth in the experiment on SF-295 CNS is 104%; in the experiment with SF-539 CNS it was 101%; in the experiment on UACC-257 melanoma it was 116%; with M14 melanoma it was 98.7%.

As for `COc1cc(-c2nc3ccccc3o2)cc(CN2CCCCC2)c1O`, the growth in the experiment on DU-145 prostate was 12.9%; in the experiment with K-562 leukemia, 32.7%; in the experiment with MALME-3M melanoma, 28.9%; with MDA-MB-231 breast, 70.9%; with RXF 393 renal, 94.8%; with SF-268 CNS it was 68.2%. Besides, the growth with SF-295 CNS is 32.5%; with SF-539 CNS it was 83.5%; with UACC-257 melanoma, 75.2%; with M14 melanoma it was 34.9%.

Take `CCOC(=O)C1=CSC2=NC3=C(CCC/C3=C\c3ccc(Cl)cc3)C(c3ccc(Cl)cc3)N12` (stereo not given): the growth with DU-145 prostate is 92.7%; in the experiment with K-562 leukemia it was 92.7%; in the experiment with MALME-3M melanoma, 103%; in the experiment on MDA-MB-231 breast, 94.5%; in the experiment on RXF 393 renal it was 78.8%; in the experiment on SF-268 CNS, 90.8%. Besides, the growth is 104% with SF-295 CNS, 103% in the experiment with SF-539 CNS, 85.7% in the experiment on UACC-257 melanoma and 92.5% in the experiment on M14 melanoma.

Take `COc1cccc(CNc2cccc3cn[nH]c23)c1O`: the growth in the experiment with DU-145 prostate was 100%; in the experiment on K-562 leukemia, 126%; in the experiment with MALME-3M melanoma it was 88.3%; in the experiment with MDA-MB-231 breast, 72.8%; in the experiment on RXF 393 renal it was 113%; with SF-268 CNS, 106%. Besides, the growth was 108% in the experiment on SF-295 CNS, 94.7% in the experiment with SF-539 CNS, 99% in the experiment with UACC-257 melanoma and 98.7% in the experiment with M14 melanoma.

`Cc1[nH]c2ccccc2c1/C=N/Nc1ncnc2sc3c(c12)CCN(CC(=O)OC(C)(C)C)C3`: the growth with DU-145 prostate is 80.5%; in the experiment on K-562 leukemia, 22.3%; in the experiment on MALME-3M melanoma it was 120%; in the experiment on MDA-MB-231 breast, 84.5%; in the experiment with RXF 393 renal it was -0.516% (active); in the experiment with SF-268 CNS, 93.8%. Also, the growth in the experiment on SF-295 CNS is 88.8%; in the experiment with SF-539 CNS it was 62.7%; with UACC-257 melanoma it was 63.6%; in the experiment on M14 melanoma, 73.1%.
